From PubChem BioAssay AID1851 (National Center for Advancing Translational Sciences (NCATS), 2009)
About 5,700 (36%) of roughly 16,000 compounds were called active. Not shown: some 24% with an inconclusive outcome. Calls come from the whole dose curve; as a rule, active = well fitted curve in the direction sought with a large enough effect; inconclusive = small, poorly fitted or top-dose-only effect, or effect the other way; inactive = no such curve, though single readings can be large or run the other way. The list shows a part of the results.
% is set by controls: 0 for no effect and ±100 for the full control effect.

These molecules were tested against Cytochrome P450 1A2 (Homo sapiens) (UniProt P05177) (assay: Cytochrome panel assay with activity outcomes). Settings: recombinant CYP, pro-luciferin dealkylation, luminescence, p450-cyp1a2; series mostly up to 57.1 µM.
Sequence of Cytochrome P450 1A2 (Homo sapiens) (P05177 whole entry, looked up): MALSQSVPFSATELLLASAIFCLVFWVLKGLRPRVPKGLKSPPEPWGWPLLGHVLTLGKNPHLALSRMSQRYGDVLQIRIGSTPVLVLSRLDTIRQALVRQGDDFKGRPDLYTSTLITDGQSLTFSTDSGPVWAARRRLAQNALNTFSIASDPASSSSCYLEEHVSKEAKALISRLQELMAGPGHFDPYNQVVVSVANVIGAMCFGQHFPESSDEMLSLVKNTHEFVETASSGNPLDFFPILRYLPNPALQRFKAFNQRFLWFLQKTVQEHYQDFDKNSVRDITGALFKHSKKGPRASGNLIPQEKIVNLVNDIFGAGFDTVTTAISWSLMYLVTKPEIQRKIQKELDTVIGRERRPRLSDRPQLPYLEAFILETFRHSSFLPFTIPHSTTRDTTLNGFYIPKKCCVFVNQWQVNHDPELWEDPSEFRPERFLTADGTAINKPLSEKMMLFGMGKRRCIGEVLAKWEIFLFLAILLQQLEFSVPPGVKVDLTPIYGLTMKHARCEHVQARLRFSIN
In the case of `O=C(Nc1cccc2ccccc12)/C(=C/c1ccc([N+](=O)[O-])cc1)NC(=O)c1ccccc1`, the AC50 is reported as 3.16 µM (active). With `CCCS(=O)(=O)N1CCCC(C(=O)NCCCOC(C)C)C1` (configuration not stated) the AC50 was “inactive”. `COc1ccc(Oc2ncc3nc(C)c(=O)n(-c4ccc(OC)cc4)c3n2)cc1` was tested, and the AC50 was 15.8 µM (active). In the case of `Cn1c(-c2ccccc2)cnc1N`, the AC50 is reported as 17.8 µM (active). With `O=c1nc(-c2ccccc2)n(-c2ccccc2)c2ncccc12` the AC50 was “inactive”. `c1ccc2c(c1)c1ccccc1n2Cn1c2ccccc2c2ccccc21` was tested, and the AC50 was 0.251 µM (active). With `COc1ccccc1CN1CCCC2(CCN(C(=O)c3ccco3)CC2)C1` the AC50 was “inactive”. With `O=C(O)CN(CCOCCOCCN(CC(=O)O)CC(=O)O)CC(=O)O` the AC50 was “inactive”. With `Nc1ccc(S(=O)(=O)Nc2cnc3ccccc3n2)cc1` the AC50 was “inactive”. With `COc1cc(C)ccc1OCCCOc1ccccc1Br` the AC50 was 1.58 µM (active). In the case of `COc1ccc2c3c([nH]c2c1)[C@H]1C[C@@H]2[C@@H](C[C@@H](O)[C@H](OC)[C@H]2C(=O)O)CN1CC3`, the activity, negative = inhibition is reported as -1.02% [at 11.4 µM] (inactive). In the case of `COc1ccc2nc(NC(=O)CSc3nnc(C)s3)sc2c1`, the AC50 is reported as 2.82 µM (active). For `CC(=O)OC[C@@H]1O[C@H](C/C=N\OC[C@@H](C)[C@H](OCc2ccccc2)C(C)C)C=C[C@@H]1OC(C)=O`, the activity, negative = inhibition was -2.33% [at 11.4 µM] (inactive). With `O=C(Nc1ccc2ncccc2c1)Nc1ccc2ncccc2c1` the activity, negative = inhibition was -28.5% [at 2.29 µM] (inactive). In the case of `CN(CC(=O)O)Cc1oc(CO)cc(=O)c1O`, the activity, negative = inhibition is reported as -18.3% [at 11.4 µM] (inactive). In the case of `COc1ccc(NC(=O)COC(=O)Cn2c(C)nc3ccccc32)cc1OC`, the AC50 is reported as “inactive”. For `CCOC(=O)Cc1c(C)nc2c(C#N)c[nH]n2c1=O`, the AC50 was “inactive”. For `CCOC(=O)CCc1c(C)nc2ncnn2c1C`, the AC50 was “inactive”. In the case of `COc1ccccc1CNc1ncncc1-c1cccnc1`, the AC50 is reported as 0.794 µM (active). For `COc1ccc(S(=O)(=O)N2CCCCCC2)cc1N(C)S(=O)(=O)c1ccc(Cl)cc1`, the AC50 was “inactive”. In the case of `CCN1CCCC1CNC(=O)CCNC(=O)c1cc(OC)c(OC)c(OC)c1` (configuration not stated), the AC50 is reported as “inactive”. In the case of `CC1(CCC#N)N=C(SCCC#N)N(c2ccccc2)C1=O` (configuration not stated), the AC50 is reported as “inactive”. In the case of `CN(C)c1ccc(-c2cncnc2NCc2cccnc2)cc1`, the AC50 is reported as 1 µM (active). `COc1ccc(C(=O)Nc2scc(-c3ccc(Cl)cc3Cl)c2C(N)=O)cc1` was tested, and the AC50 was 0.447 µM (active). In the case of `CNc1nc(-c2ccc(N(C)C)cc2)nc2ccccc12`, the AC50 is reported as 0.2 µM (active). For `CCc1c2c(nc3cccc(C(C)C)c13)-c1cccc(=O)n1C2`, the AC50 was 0.501 µM (active). For `C[C@@]12CC(=O)[C@@H]3[C@@H](CCC4=CC(=O)CC[C@]43C)[C@@H]1CC=C2CC(=O)O`, the activity, negative = inhibition was -17% [at 11.4 µM] (inactive).
